Screens as filed in PubChem.
Shown are actives, neighbours in structure and some others; about 15% of the full set was active somewhere.
RORg inh – inhibitors of mouse ROR gamma transcriptional activity. Drosophila S2 Gal4-RORgamma UAS-luciferase reporter, 20 h. Potency, µM (titrated, usually from 53.6 µM), for inactives: at the highest dose activity change, negative = inhibition, hits mostly inhibitors. hit rate 5.4% among 310,000; further: nearly all actives have a fitted effect of over 60% in size
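Drosophila Schneider cells stably carrying a metallothionein-driven Gal4 DBD–ROR gamma fusion and a UAS-Photinus luciferase reporter were exposed to compound for 1 hr, then induced with copper sulfate (700 uM final) for 20 hr at ambient temperature before luminescence reading.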
ELG1 repair inh – blocks ELG1-dependent DNA repair in HEK293T cells; HEK293T ELG1-luciferase reporter, luminescence, 16 h; DNA damage induced by 5-fluorouridine; hit rate 2.3% among 330,000; Potency, µM (highest dose often 46.1 µM), for inactives: at the highest dose activity change, negative = inhibition, usual class: inhibitors; further: nearly all actives have a fitted effect of over 55% in size
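Reporter activity after DNA damage by 5-fluorouridine is monitored. Compound-treated cells incubate 16 hr at 37 °C, then ONE-Glo is added for 30 min before luminescence reading.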
Gal4-VP16 FLuc – counter-screen for ROR gamma inhibitors: Gal4-VP16 reporter | Drosophila S2 Gal4-VP16 UAS-luciferase, luminescence, 20 h | Potency, µM (highest dose often 53.6 µM), without a hit: at the top dose activity, negative = inhibition, usual class: inhibitors | hit rate 3.5% among 310,000;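 further: Gal4-VP16 expression switched on by copper sulfate through the metallothionein promoter; nearly all actives have a fitted effect of over 50% in size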
TDP1 cell CPT – DT40-hTDP1 cell growth loss with CPT | hit rate 12% among 420,000 | chicken DT40 Tdp1-/-;hTDP1 cells + 20 nM CPT, ATP luminescence, 48 h | Potency, µM (highest dose often 46.2 µM), inactives show top-dose activity change, negative = growth inhibition, actives largely listed as inhibitors; further: nearly all actives have a fitted effect of over 55% in size
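Cell growth measured by CellTiter-Glo luminescence after a minimum 48 h, 37 C compound exposure with 20 nM CPT in Tdp1-knockout DT40 cells stably expressing hTDP1, seeded 400/well; qHTS titration format.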
DT40 TDP1 no CPT – qHTS for Inhibitors of human tyrosyl-DNA phosphodiesterase 1 (TDP1): qHTS in cells in absence of CPT; Potency, µM (series often up to 46.2 µM), for the others: top-dose activity change, negative = growth inhibition, actives largely listed as inhibitors; DT40 Tdp1-/- hTDP1 cells, no CPT, ATP luminescence, 48 h; hit rate 15% among 420,000; further: nearly all actives have a fitted effect of over 55% in size
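Luminescent ATP content (CellTiter-Glo) served as the growth readout. Knockout chicken DT40 cells expressing human TDP1 were exposed to compounds without camptothecin for a minimum 48 hr at 37 °C.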
12-LOX inh – inhibitors of human 12S-lipoxygenase ALOX12 | P18054 | purified 12hLO, xylenol orange hydroperoxide absorbance | Potency, µM (series often up to 108 µM), for inactives: at the highest dose activity change, negative = inhibition, hits mostly inhibitors | hit rate 1.1% among 580,000
Target sequence (P18054 whole entry, looked up): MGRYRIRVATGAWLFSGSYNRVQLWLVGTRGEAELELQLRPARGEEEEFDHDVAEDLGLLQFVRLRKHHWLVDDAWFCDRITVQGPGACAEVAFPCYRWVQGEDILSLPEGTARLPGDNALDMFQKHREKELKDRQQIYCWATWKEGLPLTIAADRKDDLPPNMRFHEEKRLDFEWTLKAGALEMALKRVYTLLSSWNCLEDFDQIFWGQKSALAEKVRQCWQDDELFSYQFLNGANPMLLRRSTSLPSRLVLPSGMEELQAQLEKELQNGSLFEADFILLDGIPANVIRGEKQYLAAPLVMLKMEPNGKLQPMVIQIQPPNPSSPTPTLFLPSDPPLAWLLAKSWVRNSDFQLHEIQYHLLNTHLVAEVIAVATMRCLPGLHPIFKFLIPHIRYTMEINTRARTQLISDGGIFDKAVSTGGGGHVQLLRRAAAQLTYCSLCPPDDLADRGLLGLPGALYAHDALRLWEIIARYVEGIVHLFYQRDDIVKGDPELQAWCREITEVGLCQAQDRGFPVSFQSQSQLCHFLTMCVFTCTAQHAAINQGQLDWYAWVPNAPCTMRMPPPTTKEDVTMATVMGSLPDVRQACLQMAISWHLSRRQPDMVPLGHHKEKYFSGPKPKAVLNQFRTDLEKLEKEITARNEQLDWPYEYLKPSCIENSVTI
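Purified human 12hLO at 150 nM in 25 mM Hepes, 0.01% Triton X-100, pH 7.0, preincubated 15 min at room temperature with compound. Reaction started with 40 uM arachidonic acid, 30 min at room temperature. Hydroperoxide measured by Fe-xylenol orange, 573/405 nm absorbance ratio.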
The depositor's hits bear a star; ? = inconclusive; nt = not tested or not shown; [ ] = dose if it differs, or a comment. The call rests on the fitted dose curve; in most records, active means well fitted curve in the direction sought with a large enough effect; inconclusive means small, poorly fitted or top-dose-only effect, or another doubt; inactive means no such curve, though single readings can be large; an effect the other way counts as inactive or inconclusive. On the % scale 0 is the no-effect control and ±100 the full control effect; potency means the concentration at half of the fitted maximal effect.

SMILES	RORg inh	ELG1 repair inh	Gal4-VP16 FLuc	TDP1 cell CPT	DT40 TDP1 no CPT	12-LOX inh
CC(=O)CCc1c(C)c2cccc(C)c2[nH]c1=O	32%	6%	-8%	18µM*	?	0%
CCCCCN1C2=NCCN2c2ccccc21	-29%	-11%	2%	29µM*	16µM*	-11%
O=c1c2cnc(N3CCCCC3)nc2ccn1-c1ccc(F)cc1	nt	nt	nt	nt	nt	16%
CCn1ccc(C(=O)N2CCC3(CC2)CC(OCC2CC2)CCO3)n1 (centres undefined)	nt	nt	nt	nt	nt	36%
Cc1ccc2occ(CC(=O)Nc3ccc(S(=O)(=O)N4CCCC(C)C4)cc3)c2c1 (centres undefined)	nt	nt	nt	?	?	1%
COc1cc(CCC(C)=O)ccc1O	nt	nt	nt	nt	nt	-6%[176 µM]
COC(=O)C[C@H](NC(=O)Cn1cnc2c(SC)nc(N)nc21)C(=O)OC	nt	12%	nt	2%	21%	0%
COc1ccc(Br)cc1CN(C)CC(=O)Nc1cccc(S(N)(=O)=O)c1	0%	6%	-3%	1%	-28%	0%
CCCN(CC(=O)Nc1ccc(Cl)cc1Cl)C(=O)/C=C/c1cccc([N+](=O)[O-])c1	8%	?	-14%	?	29µM*	-16%
O=S(=O)(c1ccc(NC(=S)NCCC(c2ccccc2)c2ccccc2)cc1)N1CCOCC1	7%	18µM*	-12%	21µM*	23µM*	45µM*
c1ccc(-c2ccc(CNCC3CCCO3)cc2)cc1 (centres undefined)	nt	nt	nt	nt	nt	1%
Cc1ccc(S(=O)(=O)NCCc2nnc3ccc(SCc4ccc(F)cc4)nn23)cc1	nt	nt	nt	16µM*	18µM*	-32%
C/C(CC(=O)NC(C)(C)C)=N\NC(=O)c1ccccc1N	?	?	-2%	-22%	-21%	11%
C[C@]1(CO)[C@H]2Cc3sc(NC(=O)c4ccco4)nc3[C@@H](CC(=O)NC3CCCC3)[C@]2(C)CC[C@H]1O	nt	nt	nt	nt	nt	11%
Cc1ccc(SC(C)C(=O)NC2CCCCC2)cc1 (centres undefined)	nt	nt	nt	nt	nt	-1%
Cc1cc(C)c(Nc2ncnc3c2cnn3C)c(C)c1	nt	nt	nt	21µM*	16µM*	-55%
Cc1cc(C)cc(C(=O)NCC(=O)N(C)Cc2c(C)nn(-c3ccccc3)c2C)c1	nt	nt	nt	nt	nt	-14%
COc1cc2nc(CN3CCN(S(=O)(=O)c4ccccc4C(F)(F)F)CC3)[nH]c(=O)c2cc1OC	nt	?	nt	?	?	-3%
CN1CCN(c2ncc3nc(-c4ccccc4)c(=O)n(CCC#N)c3n2)CC1	-22%	nt	7%	?	16µM*	95%
COC(=O)CNC(=O)N1CCCCC1c1nc(CCOc2cccc(C)c2)no1 (centres undefined)	nt	nt	nt	nt	nt	42%
N=C(N)SCc1ccc(Cl)cc1Cl	0%	10µM*	2%	23µM*	18µM*	?
CCOc1cc(C#N)c(NC(=O)c2cccnc2)cc1OCC	10%	7%	-9%	1.3µM*	1.8µM*	9%
CCc1ccccc1Nc1ncnc2c1cnn2-c1ccc(Cl)cc1	nt	nt	nt	16µM*	?	?
Cn1cnc(C(=O)N2CC(F)(F)C[C@H]2c2nc(C3CC3)no2)c1	nt	nt	nt	nt	nt	19%
CCCC1=C(C(=O)OCC)C(c2c(F)cccc2Cl)NC(=O)N1C (centres undefined)	nt	nt	nt	nt	nt	-5%
SMILES	RORg inh	ELG1 repair inh	Gal4-VP16 FLuc	TDP1 cell CPT	DT40 TDP1 no CPT	12-LOX inh
O=C(CSc1nc(-c2ccccc2)c(-c2ccccc2)o1)N1CCOCC1	22%	?	4%	29µM*	16µM*	0%
CC(C)CCN1CCOc2cc([S+](=O)([O-])Nc3cccnc3)ccc2C1	nt	nt	nt	nt	nt	-19%[176 µM]
Cc1cnc(C(=O)NC2C[C@H]3CC[C@@H](C2)N3C(=O)CC(C)C)cn1 (some centres undefined)	nt	nt	nt	nt	nt	40%
Cc1nc(C)c(C(=O)N(c2ccccc2F)C(C(=O)NCC2CCCO2)c2ccccc2)s1 (centres undefined)	-6%	-8%	9%	26µM*	?	-6%
Cc1ccc([N+](=O)[O-])cc1N/C=C/C(=O)c1ccco1	?	?	2%	?	21µM*	14%
Cc1noc(C)c1CSc1nc2ccccc2n1CCc1ccccc1	7.1µM*	-4%	?	?	?	?
CCOc1ccc2c(n1)CCN(C(=O)C1(c3ccc(OC)cc3)CC1)C2	nt	nt	nt	nt	nt	44%
CN(Cc1ccccc1)C(=O)[C@@H]1CCCN1C(=O)[C@@H]1CCCN1C(=O)c1cccs1	nt	nt	nt	-2%	-2%	-4%
CNC(=O)c1cc2cc(-c3c(C)noc3C)nc(-c3ccccc3C)c2o1	nt	nt	nt	nt	nt	23%[176 µM]
CCOc1ccc(Nc2cc(C)nc3ccc(C)cc23)cc1	nt	nt	nt	23µM*	?	-8%
Cc1c(CC(=O)NCCCC(=O)O)c(=O)oc2cc3c(cc12)CCC(C)(C)O3	5µM*	?	7.1µM*	?	?	?
Cc1cc(C=O)c(C)n1-c1ccc(N2CCCCC2)c([N+](=O)[O-])c1	?	-3%	-16%	8.2µM*	21µM*	-24%
Oc1ccc2ccccc2c1/C=N/c1nccs1	1%	10%	-7%	-19%	-12%	-21%
Cc1ccc(C2CCN(C(=O)Nc3ccc(Cl)c(Cl)c3)C2)cc1 (centres undefined)	nt	nt	nt	?	26µM*	-30%
COc1cccc(C(c2nnnn2Cc2ccco2)N2CCN(c3cccc(C)c3C)CC2)c1OC (centres undefined)	4%	?	-1%	?	26µM*	-20%
O=C(C[C@H]1C[C@H](C(=O)N2CCOCC2)[C@@]2(CCC3CCCC3)c3[nH]c4ccc(Cl)cc4c3CCN2C1=O)NCC12CC3CC(CC(C3)C1)C2	nt	?	nt	16µM*	21µM*	-8%
O=C(OCCCS(=O)(=O)c1ccccc1)c1ccc(I)cc1	nt	nt	nt	nt	nt	-3%
Cc1ccc(NS(=O)(=O)c2cc(-c3cnc(C4CC4)o3)ccc2C)cc1Cl	nt	nt	nt	7.3µM*	5.2µM*	?
Cc1cccc(N2CCN(C(=O)c3cc(C)oc3C)CC2C)c1 (centres undefined)	0%	-6%	5%	?	16µM*	-24%
